Rows were chosen to be rich in hits. Some 19% of all compounds tested hit in one or more screens of this group.
Giardia kill: kills Giardia lamblia. Giardia lamblia trophozoite viability. activity change, % at 7.66 µM, hits read low. 340,000 compounds, 0.15% hits. AID 540267; in the data active = activity change below about -80%; inconclusive = between about -30% and that limit;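 note: parasites exposed to compound for two days anaerobically before the ATP read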
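Anaerobic 48 hrs incubation at 37 deg C of 100 trophozoites/well with test compounds; ATPLite 1-Step luminescence, 15-30 min RT, reports cellular ATP as viability.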
DT40 TDP1 CPT: growth inhibition of DT40 Tdp1-/-;hTDP1 cells with camptothecin (screen for TDP1 inhibitors); chicken DT40 Tdp1-/-;hTDP1 cells + 20 nM CPT, ATP luminescence, 48 h; Potency, µM (top dose mostly 46.2 µM), actives largely listed as inhibitors; 420,000 compounds, 12% hits; AID 686979; note: nearly all actives have a fitted effect of over 55% in size
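Chicken DT40 Tdp1-/- cells complemented with human TDP1, 400 cells/well, exposed to compounds plus 20 nM camptothecin for at least 48 h at 37 C; viability read as ATP content by CellTiter-Glo luminescence.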
IL1B secr inh: inflammasome signaling inhibition, IL-1 beta readout | activity change, % at 57.5 µM | AID 743279 | THP-1 LPS/ATP IL-1B secretion, AlphaLISA, 16 h; hits give low values | 360,000 compounds, 4.7% hits; in the data active = activity change below about -50%; inconclusive = mostly about -30% to -49%
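Secreted IL-1B measured by AlphaLISA bead assay after 16 h compound exposure of THP-1 cells; compounds (final up to 57.5 uM) added 1 h before LPS (250 ng/mL) and ATP (1.25 mM) stimulation; lower signal means less secretion.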
ELG1 repair inh: blocks ELG1-dependent DNA repair in HEK293T cells | HEK293T ELG1-luciferase reporter, luminescence, 16 h; DNA damage induced by 5-fluorouridine | Potency, µM (doses to about 46.1 µM), hits mostly inhibitors | 330,000 compounds, 2.3% hits; note: nearly all actives have a fitted effect of over 55% in size
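5-Fluorouridine DNA damage + compound/DMSO, 2,000 cells/well, 16 h, 37 °C/5% CO2. ONE-Glo, 30 min RT, luminescence. Readout = decrease in reporter signal.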
TDP1 block: inhibitors of human tyrosyl-DNA phosphodiesterase TDP1; recombinant TDP1, AlphaScreen DNA substrate cleavage; 350,000 compounds, 0.28% hits; AID 485290; Q9NUW8; Potency, µM (titrated, usually from 130 µM), usual class: inhibitors; note: nearly all actives have a fitted effect of over 40% in size
Target sequence (Q9NUW8 whole entry, looked up): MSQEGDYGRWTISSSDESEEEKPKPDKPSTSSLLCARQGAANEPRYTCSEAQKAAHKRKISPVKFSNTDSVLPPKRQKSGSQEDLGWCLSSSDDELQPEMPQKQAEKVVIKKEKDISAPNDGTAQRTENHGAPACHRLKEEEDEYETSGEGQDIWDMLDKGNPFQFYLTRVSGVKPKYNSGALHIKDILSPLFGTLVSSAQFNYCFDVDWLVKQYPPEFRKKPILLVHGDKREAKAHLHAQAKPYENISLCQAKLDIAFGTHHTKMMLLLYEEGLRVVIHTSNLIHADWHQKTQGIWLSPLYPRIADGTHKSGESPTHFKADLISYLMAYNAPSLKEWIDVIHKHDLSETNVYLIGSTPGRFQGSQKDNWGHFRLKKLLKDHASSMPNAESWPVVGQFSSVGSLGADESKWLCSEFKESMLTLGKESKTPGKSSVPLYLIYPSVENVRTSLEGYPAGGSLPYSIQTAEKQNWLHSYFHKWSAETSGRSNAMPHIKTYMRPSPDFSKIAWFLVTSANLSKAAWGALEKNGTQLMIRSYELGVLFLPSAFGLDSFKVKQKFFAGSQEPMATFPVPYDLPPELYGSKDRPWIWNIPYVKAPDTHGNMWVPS
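Compounds were preincubated with Tdp1 (1 nM final) for 15 min at room temperature before substrate (15 nM final) started a 5 min reaction; beads (10 ug/ml final) were then added for 10 min before AlphaScreen detection.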
TDP1 cell noCPT: qHTS for Inhibitors of human tyrosyl-DNA phosphodiesterase 1 (TDP1): qHTS in cells in absence of CPT; DT40 Tdp1-/- hTDP1 cells, no CPT, ATP luminescence, 48 h; Potency, µM (top dose mostly 46.2 µM), most hits filed as inhibitors; 420,000 compounds, 15% hits; AID 686978, 2013; note: nearly all actives have a fitted effect of over 55% in size
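Compound effects on proliferation are scored in DT40 Tdp1-/-;hTDP1 cells in the absence of CPT. ATP levels (CellTiter-Glo luminescence) are recorded after a ≥48 hr, 37 °C incubation.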
Hits are given with their value; i = inactive; ? = inconclusive; nt = not tested or not shown; ! = not active in a repeat; [ ] = another dose, or the depositor's remark. Unless noted, calls come from the whole dose curve; as a rule, active = well fitted curve in the direction sought with a large enough effect; inconclusive = small, poorly fitted or top-dose-only effect, or another doubt; inactive = no such curve, though single readings can be large; an effect the other way counts as inactive or inconclusive.

SMILES | Giardia kill | DT40 TDP1 CPT | IL1B secr inh | ELG1 repair inh | TDP1 block | TDP1 cell noCPT
COc1cc(C(=O)NCCOc2ccccc2C)cc(OC)c1OC | i | ? | i | ? | nt | ?
CC1CC=CCC1(CO)CO (centres undefined) | i | i | i | nt | nt | i
O=c1c(-c2ccc(F)cc2)nc2cncnc2n1Cc1ccc(F)cc1 | nt | i | nt | nt | nt | i
CCOc1cc(CN2CCN(c3ncccn3)CC2)ccc1OC | i | i | i | ? | nt | i
Cc1c(C(=O)N2CCCCC2)sc2ncnc(NCCN(C)C)c12 | nt | i | nt | nt | nt | i
COc1ccc(-c2nc3c4ccccc4n(CC(=O)N4CCN(c5ccc(F)cc5)CC4)c(=O)n3n2)cc1 | nt | i | nt | nt | i | i
CC(=O)c1cccc(Nc2cc(C)nc3ccccc23)c1 | i | ? | i | i | i | i
CCOC(=O)C1=C[C@@H](C(C)(C)C)N(S(=O)(=O)c2ccc(C)cc2)[C@H]1c1cccc2ccccc12 | nt | ? | i | nt | nt | ?
CCOC(=O)c1ccc(NS(=O)(=O)c2c(C)nc3sccn3c2=O)cc1 | i | 16.4µM | i | i | nt | 16.4µM
O=C(NCCc1ccccn1)C1CC12CCN(C(=O)c1c(F)cccc1Cl)CC2 (centres undefined) | nt | i[9.04 µM] | nt | nt | nt | i
c1ccc(-c2nc(-c3ccco3)cs2)nc1 | i | 15µM | i | ? | i | 16µM
CC12CCC(C(=O)Nc3ccc(Br)cn3)(OC1=O)C2(C)C (centres undefined) | i | i | i | i | i | i
CCc1ccc(NS(=O)(=O)c2ccc3[nH]cc(C(=O)NCCc4ccccc4)c(=O)c3c2)cc1 | nt | i | nt | nt | nt | i
Cc1cc(C(=O)NCC2CCC3(CCN(Cc4ccc(-c5ccccc5)cc4)CC3)O2)n(C)n1 (centres undefined) | nt | ? | nt | nt | nt | 4.6µM
CCOC(=O)C1CCN(C(=O)c2ccc3c(c2)NC(=O)/C(=C\c2ccc(C)cc2)S3)CC1 | i | ? | i | i | i | ?
O=C(NCCc1ccccc1)c1ccc(-c2ccc(F)c(F)c2)c2ccoc12 | nt | 16.4µM | i | nt | nt | 4.11µM
C=C1CC(Cn2cc(Br)c(=O)[nH]c2=O)(c2ccc(-c3ccccc3)cc2)OC1=O (centres undefined) | i | 0.033µM | i | nt | nt | 0.026µM
Cc1c(Cc2ccc3c(c2)OCO3)sc(NC(=O)C(C)(C)C)c1C#N | i | 18µM | i | ? | i | 8.2µM
O=C(NCC1CCN(Cc2ccc(F)cc2)CC1)c1cc2ccc3cccnc3c2[nH]1 | nt | 16.4µM | nt | nt | i | 20.6µM
COc1cc(/C=N/NC(=O)Cn2nc([N+](=O)[O-])cc2C)cc(Br)c1OCc1ccccc1 | i | 26µM | i | ? | i | ?
O=c1cc(C(F)(F)F)[nH]c2ccc(C(F)(F)F)cc12 | ? | 7.3µM | ? | ? | i | 0.73µM
CN1CCN(c2ccccc2NC(=O)COc2ccc(Br)cc2)CC1 | i | ? | i | i | i | ?
COc1ccc(-c2cc(=O)oc3c(C)c(OC(C)C(C)=O)ccc23)cc1 (centres undefined) | i | ? | ? | i | nt | ?
Cc1cc(O)c(C(C)C)cc1N=C1CSC(=O)N1 | i | i | i | i | i | ?
N#CCCN(C(=O)COC(=O)CCc1nc2ccccc2c(=O)[nH]1)c1ccccc1F | i | i | i | i | i | i
SMILES | Giardia kill | DT40 TDP1 CPT | IL1B secr inh | ELG1 repair inh | TDP1 block | TDP1 cell noCPT
COc1ccc(-c2nc(-c3cccc(C)c3)nc(N3CCN(C)CC3)c2C#N)cc1 | i | 14.6µM | i | i | i | 16.4µM
Cc1ccccc1OCCCCCn1ccnc1 | i | 21µM | ? | i | i | 16µM
CCCC(C)NC(=O)c1ccc(OCc2ccc(Cl)cc2)c(OC)c1 (centres undefined) | i | ? | i | i | i | 8.2µM
CCc1nc(SCC(=O)Nc2ccc(NC(C)=O)cc2)n[nH]1 | nt | i | nt | nt | nt | i
c1cc(Nc2cccc3nccnc23)c2nccnc2c1 | i | i | -54 | i | i | i
C[C@@H]1C[C@@H]([C@@H](C)CC2CC(=O)NC(=O)C2)C(=O)[C@@H](C)C1 | nt | nt | nt | nt | i | nt
COc1ccc(C(c2sc3nc(C)nn3c2O)N2CCN(Cc3ccccc3)CC2)cc1OC (centres undefined) | i | i | i | i | i | i
CCCn1c2ccccc2c2cnn(CC(=O)NCCc3ccc(C)cc3)c(=O)c21 | nt | ? | nt | nt | i | ?
FC(F)(F)c1cccc(-c2noc(CN3CCOCC3)n2)c1 | i | i | i | ? | i | i
Cc1ccc(C)c(NC(=O)CN(C)C(=O)c2ccc(-c3cccc(C(F)(F)F)c3)o2)c1 | i | ? | i | i | i | 15µM
Cc1ccn2c(Nc3ccccc3)c(-c3c[nH]c4ccccc34)nc2c1 | nt | 16µM | nt | nt | i | ?
CCc1ccccc1NC(=O)N1CCc2c([nH]c3ccccc23)C1c1ccc(C)cc1 (centres undefined) | nt | 16.4µM | nt | nt | i | 14.6µM
Cc1cc(C)n(-c2ccc(C(=O)N3CCN(S(=O)(=O)c4ccc(OC(F)(F)F)cc4)CC3)cc2)n1 | nt | ? | i | nt | nt | ?
CCOc1cc(C(=O)Nc2ccc3oc(-c4ccc(CC)cc4)nc3c2)cc(OCC)c1OCC | nt | 23µM | nt | nt | i[12.3 µM] | 8.2µM
COc1ccc(Cc2c(-c3ccc(C#N)cc3)nc3c(Cl)cc(C(F)(F)F)cn23)c(C)c1 | nt | ? | i | nt | nt | 18µM
CCCc1ccc(S(=O)(=O)N2CCC(c3nnnn3-c3ccc(OC)cc3)CC2)cc1 | nt | i | nt | nt | i | i
Cc1ccc(CC(Cc2nc3ccccc3[nH]2)c2nc3ccccc3[nH]2)cc1 (centres undefined) | nt | 27µM | nt | nt | i | 27µM
COc1ccccc1Nc1c2c(nc3ccc(N)cc13)CCCC2 | i | 16.4µM | i | i | i | 20.6µM
CN(C(=O)COC(=O)c1ccccc1Nc1ccccc1)c1c(N)n(Cc2ccccc2)c(=O)[nH]c1=O | i | ? | -63 | i | i | 16µM
CCc1cccc(NC(=O)CN2C(=O)COc3ccc(S(=O)(=O)N4CCC(C)CC4)cc32)c1 | nt | i | nt | nt | i | i

Screens from PubChem.
